# Source: the supplement of paper PMC10849652
# The full data set covers some 8,800 targets. This sample favours those with a hit. About 0.5% of all pairs of compound and target were hits. A number with no mark means an inactive call.
# Legend:
# Assay in all cases: log2 fold change, soluble protein after heating vs DMSO (PISA); higher = thermal stabilisation; K562 lysate, 10 uM; active = over 0.2 and 3.5 SD of the protein, either way, in both replicates (recomputed)
# [1] = compound: C=CC(=O)N1CCC[C@@H](n2nc(-c3ccc(Oc4ccccc4)cc3)c3c(N)ncnc32)C1 [ibrutinib]
# How it was run: (§1)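 K562 pellets were dounce-homogenised in PBS pH 7.4 containing 1 mM MgCl2, and the crude extract, at 1 mg/mL protein, was exposed to 10 μM compound for 30 min. Aliquots were heated for 3 min across 48°C-58°C, pooled, brought to 0.5% NP-40 at 4°C and spun at 21,000xg for 90 min, with the supernatant taken as soluble protein. TMTpro 16plex LC-MS/MS with equalised channel sums quantified that protein. Values are log-two fold changes in thermal stability relative to solvent controls, taken from duplicates.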
# [2] = compound: CC(=O)c1cnc2ccc(-c3cc(Cl)c(O)c(Cl)c3)nc2c1N[C@H]1CC[C@H](CN(C)C)CC1
# How it was run: as §1
# [3] = compound: CC(C)(C)Cn1c(N)nc2ccc(-c3[nH]c(C(C)(C)C)nc3-c3ccc(F)cc3)nc21 [ralimetinib]
# How it was run: as §1
# [4] = compound: CC(C)(O)CC(=O)NCCn1ccc2ncnc(Nc3ccc(Oc4cccc(C(F)(F)F)c4)c(Cl)c3)c21
# How it was run: as §1
# [5] = compound: CC(C)C1=C2N=C(C=C(N2N=C1)NCC3=CC=CC=C3)NCCCCCCN
# How it was run: as §1
# [6] = compound: CC1=C(C(CC(=O)N1)C2=CC=C(C=C2)C(F)(F)F)C(=O)NC3=C(C=C4C(=C3)C=NN4)F
# How it was run: as §1
# [7] = compound: CC1=C(C2=C(C=C1)C(=O)C3=CC=CC=C3N2CCCN)C
# How it was run: as §1
# [8] = compound: CC1=C(C=C(C=C1)NC(=O)C2=CC(=CC=C2)C(C)(C)C#N)NC3=CC4=C(C=C3)N=CN(C4=O)C
# How it was run: as §1
# [9] = compound: CC1=C(C=C(C=C1)NC(=O)C2=CC(=CC=C2)N(C)C)NC(=O)C3=CC=C(C=C3)O
# How it was run: as §1
# [10] = compound: CC1=CC=C(C=C1)SC2=C3C=C(SC3=CN=C2)C(=O)N
# How it was run: as §1
# Sequence of UniProt P42574 (P42574 whole entry, looked up): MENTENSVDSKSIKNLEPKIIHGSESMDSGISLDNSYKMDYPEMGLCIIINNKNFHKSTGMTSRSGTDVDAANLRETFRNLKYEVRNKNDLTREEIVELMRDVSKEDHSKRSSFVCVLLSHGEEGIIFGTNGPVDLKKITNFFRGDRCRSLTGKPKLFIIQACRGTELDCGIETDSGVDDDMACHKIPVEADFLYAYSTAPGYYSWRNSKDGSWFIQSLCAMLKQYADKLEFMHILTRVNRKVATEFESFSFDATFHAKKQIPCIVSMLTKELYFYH
# Sequence of UniProt Q8N7R7 (Q8N7R7 whole entry, looked up): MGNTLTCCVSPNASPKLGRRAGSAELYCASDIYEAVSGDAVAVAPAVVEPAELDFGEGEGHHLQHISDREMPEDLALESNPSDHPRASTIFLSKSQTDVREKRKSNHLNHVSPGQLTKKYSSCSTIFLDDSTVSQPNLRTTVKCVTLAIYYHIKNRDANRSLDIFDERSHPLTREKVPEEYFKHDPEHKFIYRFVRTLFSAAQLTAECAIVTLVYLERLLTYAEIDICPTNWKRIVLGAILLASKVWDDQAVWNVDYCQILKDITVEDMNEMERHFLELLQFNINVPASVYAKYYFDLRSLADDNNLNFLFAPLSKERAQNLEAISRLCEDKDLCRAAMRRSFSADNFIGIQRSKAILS
# Sequence of UniProt O95260 (O95260 whole entry, looked up): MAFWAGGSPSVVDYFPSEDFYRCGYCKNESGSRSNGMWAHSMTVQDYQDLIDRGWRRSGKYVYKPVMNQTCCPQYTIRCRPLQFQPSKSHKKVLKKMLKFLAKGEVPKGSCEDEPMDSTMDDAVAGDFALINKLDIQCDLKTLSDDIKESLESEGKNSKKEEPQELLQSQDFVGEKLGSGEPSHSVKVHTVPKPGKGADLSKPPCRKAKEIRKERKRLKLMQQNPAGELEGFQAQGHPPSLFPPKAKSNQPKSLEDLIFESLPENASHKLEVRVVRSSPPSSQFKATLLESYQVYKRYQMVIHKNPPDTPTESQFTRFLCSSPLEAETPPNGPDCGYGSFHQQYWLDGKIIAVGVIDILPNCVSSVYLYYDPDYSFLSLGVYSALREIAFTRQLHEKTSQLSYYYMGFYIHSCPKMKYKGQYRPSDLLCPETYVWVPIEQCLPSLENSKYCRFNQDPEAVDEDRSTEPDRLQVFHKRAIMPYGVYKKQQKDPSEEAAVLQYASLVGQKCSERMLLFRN
# Sequence of UniProt Q14692 (Q14692 whole entry, looked up): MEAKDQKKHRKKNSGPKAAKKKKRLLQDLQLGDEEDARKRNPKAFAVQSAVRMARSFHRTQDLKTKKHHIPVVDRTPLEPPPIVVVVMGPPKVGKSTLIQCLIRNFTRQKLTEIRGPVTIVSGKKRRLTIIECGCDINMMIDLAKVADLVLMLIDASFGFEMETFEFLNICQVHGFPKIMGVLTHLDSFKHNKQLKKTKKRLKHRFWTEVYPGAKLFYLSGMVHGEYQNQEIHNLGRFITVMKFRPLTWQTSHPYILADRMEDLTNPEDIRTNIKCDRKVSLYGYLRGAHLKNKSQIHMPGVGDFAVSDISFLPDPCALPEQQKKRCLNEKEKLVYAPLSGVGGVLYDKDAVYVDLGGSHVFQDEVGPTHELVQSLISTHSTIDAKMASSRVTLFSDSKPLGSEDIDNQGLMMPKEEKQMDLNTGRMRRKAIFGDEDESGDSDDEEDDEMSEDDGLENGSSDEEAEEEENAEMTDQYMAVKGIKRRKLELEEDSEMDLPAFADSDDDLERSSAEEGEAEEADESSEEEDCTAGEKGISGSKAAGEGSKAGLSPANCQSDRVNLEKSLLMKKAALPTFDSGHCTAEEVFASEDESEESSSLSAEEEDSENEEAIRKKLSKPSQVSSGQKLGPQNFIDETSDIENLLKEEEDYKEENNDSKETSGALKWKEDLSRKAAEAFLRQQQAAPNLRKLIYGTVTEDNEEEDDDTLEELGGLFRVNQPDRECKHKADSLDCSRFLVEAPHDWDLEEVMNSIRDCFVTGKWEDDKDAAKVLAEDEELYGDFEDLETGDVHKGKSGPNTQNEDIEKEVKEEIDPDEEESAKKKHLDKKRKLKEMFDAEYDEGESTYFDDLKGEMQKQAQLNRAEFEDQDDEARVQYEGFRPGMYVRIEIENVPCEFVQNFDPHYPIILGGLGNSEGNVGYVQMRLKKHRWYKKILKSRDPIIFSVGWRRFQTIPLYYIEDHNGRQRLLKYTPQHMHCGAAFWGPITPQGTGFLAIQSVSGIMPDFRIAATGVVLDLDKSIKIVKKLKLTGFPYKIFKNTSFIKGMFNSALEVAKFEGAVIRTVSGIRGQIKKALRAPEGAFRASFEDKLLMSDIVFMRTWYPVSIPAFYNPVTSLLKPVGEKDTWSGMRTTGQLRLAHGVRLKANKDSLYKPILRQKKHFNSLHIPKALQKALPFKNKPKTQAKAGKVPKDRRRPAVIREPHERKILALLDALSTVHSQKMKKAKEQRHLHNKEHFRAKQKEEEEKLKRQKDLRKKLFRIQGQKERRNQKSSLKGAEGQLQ
# Sequence of UniProt Q14839 (Q14839 whole entry, looked up): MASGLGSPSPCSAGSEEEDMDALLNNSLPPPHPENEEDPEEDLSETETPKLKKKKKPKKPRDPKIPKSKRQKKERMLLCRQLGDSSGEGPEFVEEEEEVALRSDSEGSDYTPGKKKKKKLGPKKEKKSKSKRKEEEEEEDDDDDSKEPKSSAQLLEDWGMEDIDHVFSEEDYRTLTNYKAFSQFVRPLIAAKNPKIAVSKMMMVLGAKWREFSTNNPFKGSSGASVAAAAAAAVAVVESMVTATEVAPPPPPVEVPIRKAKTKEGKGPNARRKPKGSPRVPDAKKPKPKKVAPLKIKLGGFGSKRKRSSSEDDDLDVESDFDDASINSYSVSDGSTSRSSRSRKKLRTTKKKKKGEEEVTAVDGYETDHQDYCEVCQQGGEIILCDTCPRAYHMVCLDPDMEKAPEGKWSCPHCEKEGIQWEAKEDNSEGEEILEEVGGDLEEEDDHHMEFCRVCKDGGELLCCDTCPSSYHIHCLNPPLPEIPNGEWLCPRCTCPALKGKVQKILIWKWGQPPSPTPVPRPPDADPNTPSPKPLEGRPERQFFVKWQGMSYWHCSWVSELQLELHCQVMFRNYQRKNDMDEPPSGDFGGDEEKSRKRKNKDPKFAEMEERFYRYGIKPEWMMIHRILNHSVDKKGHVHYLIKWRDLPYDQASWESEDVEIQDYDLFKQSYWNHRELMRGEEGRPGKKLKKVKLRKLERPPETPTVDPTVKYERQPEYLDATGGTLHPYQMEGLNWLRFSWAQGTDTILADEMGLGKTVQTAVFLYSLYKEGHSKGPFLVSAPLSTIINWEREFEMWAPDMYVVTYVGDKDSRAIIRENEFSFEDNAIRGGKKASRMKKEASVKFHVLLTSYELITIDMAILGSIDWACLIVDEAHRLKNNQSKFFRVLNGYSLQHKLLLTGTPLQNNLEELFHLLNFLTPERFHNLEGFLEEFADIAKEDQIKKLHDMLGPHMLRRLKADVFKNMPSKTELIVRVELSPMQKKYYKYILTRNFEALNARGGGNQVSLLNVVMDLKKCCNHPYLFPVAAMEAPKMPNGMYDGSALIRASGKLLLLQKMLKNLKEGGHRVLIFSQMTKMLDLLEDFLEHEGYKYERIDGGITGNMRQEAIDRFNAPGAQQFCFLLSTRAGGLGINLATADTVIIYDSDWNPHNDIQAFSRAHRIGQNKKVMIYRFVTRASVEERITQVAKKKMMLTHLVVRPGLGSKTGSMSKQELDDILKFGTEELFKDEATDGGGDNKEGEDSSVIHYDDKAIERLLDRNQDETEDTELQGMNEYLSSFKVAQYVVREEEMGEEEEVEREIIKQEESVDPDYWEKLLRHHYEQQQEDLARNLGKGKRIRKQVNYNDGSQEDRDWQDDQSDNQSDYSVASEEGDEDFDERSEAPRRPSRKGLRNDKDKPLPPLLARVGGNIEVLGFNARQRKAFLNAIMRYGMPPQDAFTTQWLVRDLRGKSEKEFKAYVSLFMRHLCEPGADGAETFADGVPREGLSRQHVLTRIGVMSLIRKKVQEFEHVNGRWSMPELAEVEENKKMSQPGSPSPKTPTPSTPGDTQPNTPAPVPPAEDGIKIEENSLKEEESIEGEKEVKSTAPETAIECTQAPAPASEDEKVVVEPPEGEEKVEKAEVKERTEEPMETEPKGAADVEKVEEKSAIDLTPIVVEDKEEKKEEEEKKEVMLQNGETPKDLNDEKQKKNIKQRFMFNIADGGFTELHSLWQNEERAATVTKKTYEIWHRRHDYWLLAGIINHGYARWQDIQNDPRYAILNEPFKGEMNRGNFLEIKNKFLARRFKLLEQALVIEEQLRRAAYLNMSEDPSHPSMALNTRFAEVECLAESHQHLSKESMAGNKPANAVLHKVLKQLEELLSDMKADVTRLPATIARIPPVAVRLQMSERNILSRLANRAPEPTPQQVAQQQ
# Sequence of UniProt Q9Y2V2 (Q9Y2V2 whole entry, looked up): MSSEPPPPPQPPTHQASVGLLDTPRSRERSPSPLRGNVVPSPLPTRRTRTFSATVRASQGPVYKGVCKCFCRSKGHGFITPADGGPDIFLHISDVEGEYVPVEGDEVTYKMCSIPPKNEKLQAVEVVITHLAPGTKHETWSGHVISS
# Sequence of UniProt O60508 (O60508 whole entry, looked up): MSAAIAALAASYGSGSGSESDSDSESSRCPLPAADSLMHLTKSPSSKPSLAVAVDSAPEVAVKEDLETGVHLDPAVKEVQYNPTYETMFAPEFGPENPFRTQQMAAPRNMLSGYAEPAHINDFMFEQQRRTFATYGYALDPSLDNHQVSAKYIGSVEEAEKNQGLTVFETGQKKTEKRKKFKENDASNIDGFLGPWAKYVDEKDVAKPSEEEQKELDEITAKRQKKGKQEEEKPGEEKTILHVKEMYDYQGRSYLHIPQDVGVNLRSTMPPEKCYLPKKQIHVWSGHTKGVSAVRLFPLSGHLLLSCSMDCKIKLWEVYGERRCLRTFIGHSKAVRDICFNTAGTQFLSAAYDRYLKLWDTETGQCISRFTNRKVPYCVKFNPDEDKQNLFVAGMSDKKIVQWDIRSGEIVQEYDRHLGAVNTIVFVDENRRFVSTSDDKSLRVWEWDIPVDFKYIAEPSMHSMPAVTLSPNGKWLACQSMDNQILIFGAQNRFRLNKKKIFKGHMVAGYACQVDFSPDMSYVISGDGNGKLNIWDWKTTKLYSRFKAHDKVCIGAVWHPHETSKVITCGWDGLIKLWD
Target,log2 fold change [1],log2 fold change [2],log2 fold change [3],log2 fold change [4],log2 fold change [5],log2 fold change [6],log2 fold change [7],log2 fold change [8],log2 fold change [9],log2 fold change [10]
CHAC2 (UniProt Q8WUX2),-0.064,-0.014,-0.01,0.043,-0.118,-0.026,-0.048,-0.016,0.017,-0.031
CDC40 (UniProt O60508),0.02,0.034,-0.219 (active),0.016,-0.115,0.084,-0.019,0.056,0.136,-0.028
CARHSP1 (UniProt Q9Y2V2),0.053,0.021,-0.024,-0.032,0.017,-0.029,0.006,0.014,0.009,-0.008
BRD2 isoform 2 (UniProt P25440),0.074,-0.041,-0.056,0.021,0.26,-0.025,0.008,0.056,0.049,0.105
CCNYL1 (UniProt Q8N7R7),0.047,0.007,0.019,-0.032,0.012,0.027,-0.023,0.028,-0.027,-0.006
C3 (UniProt P01024),-0.047,-0.011,-0.077,-0.032,0.865,0.243,-0.004,0.01,0.026,0.001
CASP9 (UniProt P55211),-0.039,-0.06,0.04,-0.06,-0.017,0.01,-0.003,-0.01,0.011,-0.012
ATR (UniProt Q13535),0.06,0.319,0,-0.037,0.016,-0.015,-0.031,0.032,0.039,-0.053
CAMK2B (UniProt Q13554),0.092,0.023,0.028,0.045,0.075,-0.035,-0.018,-0.005,0.046,-0.032
CDS2 (UniProt O95674),0.008,-0.013,-0.061,-0.07,-0.03,-0.025,0.004,0.05,0.04,-0.015
CDK5RAP3 isoform 4 (UniProt Q96JB5),-0.01,-0.001,-0.022,-0.022,-0.016,0.004,0.013,0.025,0.017,0.014
BORCS5 (UniProt Q969J3),0.088,-0.02,-0.033,0.012,0.033,0.153,-0.012,0.021,0.034,-0.001
CHD4 isoform 2 (UniProt Q14839),-0.003,-0.008,0.026,0.011,0.025,0.001,-0.037,0.004,0.006,0.022
CASP3 (UniProt P42574),0.028,-0.004,0.009,0.012,-0.048,-0.047,-0.026,0.025,-0.02,-0.01
ATE1 isoform 2 (UniProt O95260),0.056,0.001,-0.006,0.063,-0.016,0.048,-0.001,-0.04,-0.004,0.011
BNIP1 (UniProt Q12981),0.038,0.005,0.01,-0.011,0.051,0.046,0.005,0.002,0.024,0.012
CCNC (UniProt P24863),-0.04,0.087,0.026,0.011,0.02,-0.05,0.034,0.061,0.016,0.184
ATP6V1B1 (UniProt P15313),-0.001,0,0.037,-0.025,-0.013,0.024,-0.011,0.005,0.031,-0.015
CAMK2G isoform 8 (UniProt Q13555),0.036,0.173,-0.022,0.009,-0.001,-0.019,0.073,-0.03,0.05,-0.027
BMS1 (UniProt Q14692),0.095,0.018,0.018,-0.041,-0.008,-0.011,0.007,0.049,0.034,0.032
CAPN15 (UniProt O75808),0.037,-0.065,0.09,0.008,-0.002,0.025,0.019,0.086,0.007,0.046
CCPG1 isoform 5 (UniProt Q9ULG6),0.021,-0.014,0.08,0.013,0.014,-0.004,-0.058,-0.026,-0.029,-0.102
CCNB1 (UniProt P14635),-0.01,0.503 (active),0.009,-0.045,-0.012,-0.005,0.003,0.044,-0.002,0
BLOC1S6 (UniProt Q9UL45),0.156,-0.07,0.015,0.061,-0.029,0.014,-0.033,-0.001,-0.017,0.012
CHD3 isoform 3 (UniProt Q12873),-0.003,0.021,-0.01,-0.021,-0.001,0.019,-0.018,0,-0.013,0.007
CCDC32 isoform 2 (UniProt Q9BV29),0.276 (active),0.026,-0.005,0,0.047,-0.017,-0.03,0.051,0.028,0.03
CALB2 (UniProt P22676),0.085,0.016,0,-0.083,-0.093,-0.025,-0.116,0.028,-0.039,-0.014
ATM (UniProt Q13315),0.027,0.253 (active),0.013,-0.021,0.04,0.002,-0.027,-0.014,-0.015,-0.013
BUD23 isoform 3 (UniProt O43709),-0.017,-0.007,0.089,-0.002,-0.064,-0.004,0.119,-0.056,-0.023,-0.001
CDAN1 (UniProt Q8IWY9),0.035,-0.004,0,-0.029,-0.02,-0.001,-0.023,0.035,0.056,-0.008
